Source: PubChem BioAssay AID2235 (The Scripps Research Institute Molecular Screening Center, 2010)
Hit rate of the full screen: of about 320,000 compounds, about 2,800 (0.88%) were called active.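 How the source made its calls: active means inhibition above the mean inhibition of all tested compounds plus 3 SD, computed separately for each screening campaign (cut at about 15% in these data); inactive means the rest.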 This excerpt belongs to a sample that is enriched for actives.

Target: Serine/threonine-protein phosphatase PP1-alpha catalytic subunit (Homo sapiens) (UniProt P62136)
Sequence (P62136 whole entry, looked up): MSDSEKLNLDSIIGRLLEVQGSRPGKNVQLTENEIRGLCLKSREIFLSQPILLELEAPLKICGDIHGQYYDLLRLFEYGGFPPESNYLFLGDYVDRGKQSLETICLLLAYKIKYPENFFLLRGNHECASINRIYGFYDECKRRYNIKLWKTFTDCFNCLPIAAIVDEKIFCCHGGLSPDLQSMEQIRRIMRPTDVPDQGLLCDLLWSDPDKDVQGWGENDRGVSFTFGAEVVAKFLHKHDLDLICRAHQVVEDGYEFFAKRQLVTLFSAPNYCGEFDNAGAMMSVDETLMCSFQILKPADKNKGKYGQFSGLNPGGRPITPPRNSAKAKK
Assay: inhibition of human PP1 catalytic subunit – biochemical, fluorescence, OMFP substrate, single point, counter-screen for PP5 inhibitor project, primary screen (AID 2235)
Conditions: purified PP1alpha, at 6.7 µM, active compounds read high

Row | SMILES | inhibition
1 | Cc1ccc(N2NC(=O)/C(=C/C=C/c3ccco3)C2=O)cc1C | 1.04% (inactive)
2 | Cc1nn(-c2ccc([N+](=O)[O-])cc2)c(N)c1-c1ccccc1 | -0.19% (inactive)
3 | COc1ccc(/C=N/NC(=O)c2ccc3c(c2)OCCO3)c(OC)c1 | -5.02% (inactive)
4 | N=c1n(Cc2ccc(Cl)cc2)c2ccccc2n1CC(O)c1ccco1 (stereo not given) | 21.9% (active)
5 | C=CCNC(=O)CSc1nc2scc(-c3ccco3)c2c(=O)n1CC=C | 3.47% (inactive)
6 | CCOC(=O)c1nn(-c2cccc(C)c2)cc1C(=O)c1ccccc1 | 1.33% (inactive)
7 | Nc1ccc2nc3c(=O)[nH]c(=S)[nH]c3nc2c1 | 41.9% (active)
8 | CCOc1cccc(-c2nn3c(-c4ccccn4)nnc3s2)c1 | 16.3% (active)
9 | Cc1ccc(-c2cnc(NC(=O)CCC(=O)N(C)Cc3ccccc3)n2C)cc1 | -3.93% (inactive)
10 | CCn1c(COc2cccc(OC)c2)nnc1SCC(=O)N1CCOCC1 | -1.11% (inactive)
11 | c1ccc(-c2cc(-c3nnc4sc(-c5ccccn5)nn34)[nH]n2)cc1 | 14% (inactive)
12 | COCCCNC(=O)C1CC(=O)N(CCc2ccccc2)C1 (stereo not given) | 0.11% (inactive)
13 | CCN(CCCNC(=O)c1ccc2c(c1)NC(=O)CN2C)c1cccc(C)c1 | -0.43% (inactive)
14 | Cc1cc(N/N=C\c2ccc(Br)cc2)nc(-n2nc(C)cc2C)n1 | 21.7% (active)
15 | CCCCCN(C(=O)NC(=O)Nc1cccc(C)c1C)S(C)(=O)=O | 4.61% (inactive)
16 | Cn1cnc(C(F)(F)F)c1-c1ccc([N+](=O)[O-])cc1 | -0.23% (inactive)
17 | C=CCn1c(SCc2csc(C)n2)nc2scc(-c3ccc(C)o3)c2c1=O | -0.82% (inactive)
18 | Cc1ccc(N=C2NC(=O)/C(=C/C=C/c3ccco3)S2)cc1C | 16.1% (active)
19 | Cc1ccccc1/[N+]([O-])=C/c1ccncc1 | -3.82% (inactive)
20 | CN(C)c1nc(Nc2ccc(Cl)c(Cl)c2)nc(N(C)C)n1 | 0.07% (inactive)
21 | CCCCn1c(SCc2ncc(-c3ccccc3)o2)nc2cc(S(N)(=O)=O)ccc21 | 17.9% (active)
22 | Cc1ccc(-c2noc(CSc3nnnn3-c3ccccc3)n2)cc1 | 0.28% (inactive)
23 | CS(=O)(=O)N(CC(=O)N1CCN(c2cccc(Cl)c2)CC1)c1ccccc1 | -1.41% (inactive)

Row | SMILES | inhibition
24 | Cc1cc(Nc2ccc(Br)cc2F)n2ncnc2n1 | -2.4% (inactive)
25 | Clc1ccccc1CSc1nnc(-c2ccco2)c(-c2ccco2)n1 | 24.6% (active)
26 | CCCCn1c(SCC(=O)N2CCCC2=O)nc2cc(S(N)(=O)=O)ccc21 | 2.2% (inactive)
27 | CN(CC(=O)Nc1ccc(Cl)cc1)C(=O)CNC(=O)c1ccc2ccccc2c1 | -2.18% (inactive)
28 | Cc1ccc(Oc2nc3ccccc3n3c(C)nnc23)cc1 | -3.88% (inactive)
29 | CC(=O)Nc1ccc(S(=O)(=O)N2CCn3cccc3C2C)cc1 (stereo not given) | 0.86% (inactive)
30 | CN(C(=O)CSc1nnc(-c2n[nH]c3ccccc23)o1)c1ccccc1 | -3.45% (inactive)
31 | Cc1nnc(NC(=O)/C=C/c2ccco2)s1 | -3.35% (inactive)
32 | COc1ccc(/C=N/NC(=O)c2cc(-c3cccc(C)c3)nc3ccccc23)cc1O | -0.69% (inactive)
33 | C=CCn1c(SCc2ccc(C(=O)NCCO)cc2)nc2ccccc2c1=O | 2.26% (inactive)
34 | COc1ccc2nc(NC(=O)c3ccc(Br)s3)sc2c1 | 3.31% (inactive)
35 | COC(=O)c1c(C)c(C)nc(N)c1C#N | -0.85% (inactive)
36 | COc1ccc(C(C(=O)NC2CCCCC2)N(C(=O)Cc2c[nH]c3ccccc23)c2ccccc2)cc1OC (stereo not given) | 2.63% (inactive)
37 | NC(=O)c1ccsc1NC(=O)c1ccco1 | 1.47% (inactive)
38 | COc1ccc(-c2nc3c(s2)CCc2onc(-c4ccc(Br)cc4)c2-3)cc1 | -1.07% (inactive)
39 | O=C(CSc1nnnn1-c1ccc(O)cc1)N1N=C(c2ccc3ccccc3c2)CC1c1ccccc1 (stereo not given) | -3.09% (inactive)
40 | COC(=O)C1NN=C(C(=O)c2ccc(Br)cc2)C1c1cccc(Br)c1 (stereo not given) | 1.62% (inactive)
41 | c1ccc(-c2nccc(-c3ccc(-n4cnc5ccccc54)cc3)n2)nc1 | 44.6% (active)
42 | Cc1ccc(NC(=O)N2CCC(c3nc4c(nnn4Cc4c(F)cccc4Cl)c(=O)[nH]3)CC2)cc1 | 4.5% (inactive)
43 | Cc1c(Cl)c([N+](=O)[O-])nn1CC(=O)NCC1CCCO1 (stereo not given) | -3.7% (inactive)
44 | CN1C(=O)/C(=C/c2ccco2)SC1=Nc1cccc(C(=O)O)c1 | -2.67% (inactive)
45 | CCN(CC(=O)NCc1cccs1)C(=O)c1ccc(OC)c(S(=O)(=O)N2CCOCC2)c1 | -5.16% (inactive)
46 | CCCCCCCCCCOC(=O)Cn1c(COc2cccc(OC)c2)[n+](C)c2ccccc21 | 33% (active)

Row | SMILES | inhibition
47 | O=C(Nc1ccc2ccccc2c1)Nc1ccc2snnc2c1 | 13.3% (inactive)
48 | CCCc1nnc(NC(=O)CCC(=O)N2CCN(S(=O)(=O)c3ccc(OC)cc3)CC2)s1 | -4.44% (inactive)
49 | O=C(Nc1ccc(S(=O)(=O)Nc2nccs2)cc1)c1cc(-c2ccncc2)nc2ccccc12 | 27.5% (active)
50 | Cc1cc(Nc2ccccc2)n(CCC#N)n1 | -2.37% (inactive)
51 | C#CCOCCOCCOCCNc1nc(N2CCN(C(=O)CCCCCCCCCCNC(=O)[C@H](CCCCN)n3cc(C)nn3)CC2)nc(N2CCN(C(=O)CCCCCCCCCCNC(=O)[C@H](CO)n3cc(CCCSC)nn3)CC2)n1 | 64.8% (active)
52 | COc1ccc(-c2cc(C(F)(F)F)n3nc(C(=O)N4CCOCC4)c(Cl)c3n2)cc1 | -1.63% (inactive)
53 | Cc1nn(C)c(Oc2ccc(Cl)cc2)c1C=O | -4.58% (inactive)
54 | Cc1cc(C)c(S(=O)(=O)NCC(c2ccc3c(c2)OCO3)N2CCOCC2)c(C)c1 (stereo not given) | -3.95% (inactive)
55 | O=C1OC(c2ccc(Cl)cc2)=N/C1=C\c1cccnc1 | -0.8% (inactive)
56 | O=C(NC(=S)NC1CCS(=O)(=O)C1)c1cccc([N+](=O)[O-])c1 (stereo not given) | -0.09% (inactive)
57 | O=C(CCCN1C(=O)/C(=C/c2ccccc2)SC1=S)Nc1ccc(O)cc1 | 1.67% (inactive)
58 | Cc1ccccc1/C=C\c1nc(O)c([N+](=O)[O-])c(=O)[nH]1 | -3.61% (inactive)
59 | O=C(O)c1cc([N+](=O)[O-])c(Nc2cccc3ccccc23)c([N+](=O)[O-])c1 | 3.7% (inactive)
60 | Cn1c(=N)n(CC(O)c2cccs2)c2ccccc21 (stereo not given) | 2.31% (inactive)
61 | COc1ccc(S(=O)(=O)N(C)CC(=O)N2CCCC2)cc1Cl | -3.22% (inactive)
62 | O=S(=O)(NCCc1ccccn1)c1cc(Cl)cc(Cl)c1O | -3.07% (inactive)
63 | CC1CCCCN1S(=O)(=O)CCNC(=O)c1ccccc1 (stereo not given) | -2.78% (inactive)
64 | CCCCOc1ccc(-c2nnc(-c3ccco3)o2)cc1 | 3.14% (inactive)
65 | Cc1cccc(OCC(O)Cn2c(=N)n(CCN3CCOCC3)c3ccccc32)c1 (stereo not given) | 26% (active)
66 | Cc1ccc2c(Cl)c(C(=O)Nc3nn[nH]n3)sc2c1 | 10.3% (inactive)
67 | O=C1CCCCN1CCCC(=O)N1CCCC(Nc2ccc(F)cc2)C1 (stereo not given) | -8.73% (inactive)
68 | CCOc1ccc(CNC(=O)C2CCCN(c3nnc(C)c4c(C)n(-c5ccccc5)nc34)C2)cc1 (stereo not given) | 1.12% (inactive)
69 | C#CCOCCOCCOCCNc1nc(N2CCN(C(=O)[C@H](C(C)C)n3cc(CCO)nn3)CC2)nc(N2CCN(C(=O)[C@H]([C@@H](C)CC)n3cc(CCCN=C(N)N)nn3)CC2)n1 | 0.22% (inactive)

Row | SMILES | inhibition
70 | CN1C(=O)/C(=C/c2ccc(C(=O)NC3CCCC3)cc2)Oc2ccccc21 | 1.1% (inactive)
71 | NC1=NC(c2ccc([N+](=O)[O-])cc2)N(c2ccc(F)cc2)C(N)=N1 (stereo not given) | 1.43% (inactive)
72 | CC(=O)Nc1ccc(S(=O)(=O)NC(C)C(=O)OCC(=O)NC2CCCC2)cc1 (stereo not given) | -2.23% (inactive)
73 | CCCCn1c(N)c(N(CC(C)C)C(=O)c2cccc(S(=O)(=O)N3CC(C)OC(C)C3)c2)c(=O)[nH]c1=O (stereo not given) | -0.35% (inactive)
74 | Cc1ccc(N=C2NC(=O)c3cccc([N+](=O)[O-])c32)cc1 | -1.21% (inactive)
75 | COc1cnc(-c2ccccn2)nc1Oc1ccc(C(C)(C)C)cc1 | 57.9% (active)
76 | O=C(NCc1ccccc1)C(c1cccnc1)N(C(=O)c1csnn1)c1ccc(F)cc1 (stereo not given) | 8.74% (inactive)
77 | Cc1ccc(NC(=O)COc2ccc(/C=C3/NC(=O)NC3=O)cc2)cc1 | 19.3% (active)
78 | O=C(CCN1C(=O)[C@@H]2Cc3ccccc3CN2C1=O)NCCc1ccccc1 | -2.43% (inactive)
79 | CC(=O)Nc1ccc(NC(=O)CSc2nnc(COc3ccccc3C)n2CC2CCCO2)cc1 (stereo not given) | 16.9% (active)
80 | Cc1ccc(NC(=S)NC(NC(=O)Cc2cccc3ccccc23)C(Cl)(Cl)Cl)cc1 (stereo not given) | 16.6% (active)
81 | COc1ccccc1NC(=O)CSc1nc2sc3c(c2c(=O)n1-c1ccccc1)CCN(C)C3 | 21.4% (active)
82 | COC(=O)Cn1cc(/C=C/[N+](=O)[O-])c2ccccc21 | -3.58% (inactive)
83 | Cc1cc(C)nc(Nc2n[nH]c(-c3ccccc3N)n2)n1 | 0.04% (inactive)
84 | O=C(Nc1ccc(S(=O)(=O)Nc2nccs2)cc1)c1cc(=O)[nH]c2ccccc12 | 0.73% (inactive)
85 | O=C(O)c1cccc(NC(=O)c2cc(-c3cccc(Cl)c3)nc3ccccc23)c1 | 8.21% (inactive)
86 | Cc1cc(C)nc(-n2nc(C)cc2NC(=O)c2ccc(F)cc2F)n1 | -0.61% (inactive)
87 | COc1ccc(C2C(C(C)=O)=C(O)C(=O)N2c2nccs2)cc1 (stereo not given) | -3.06% (inactive)
88 | C#CCOCCOCCOCCNc1nc(N2CCN(C(=O)[C@H](CCCCN)n3cc(CCC(=O)O)nn3)CC2)nc(N2CCN(C(=O)[C@H](CCCCN)n3cc(CC(C)O)nn3)CC2)n1 (stereo not given in full) | 5.96% (inactive)
89 | CCOC(=O)C1=C(O)/C(=C/c2ccc(OCC(=O)Nc3ccc(C)cc3)cc2)N=C1C | 15.1% (inactive)
90 | Cc1ccc(C)c(NC(=O)CSc2nc3c(oc4ccccc43)c(=O)n2-c2ccccc2)c1 | 10.1% (inactive)
